Measured values as given in the supplement of paper PMC11732987, “Enantioselective OTUD7B fragment discovery through chemoproteomics screening and high-throughput optimisation” (Communications Chemistry, 2025).

What was measured:
Test in all cases: log2 ratio of Biotin-Ahx-Ub-VS probe labelling (fragment/DMSO); higher = less target engagement (more negative = stronger competition), active = hit call of the paper (q ≤ 0.05, log2 ratio ≤ -1)
Settings in all cases: compound concentration: 200 uM; treatment time: 3 h
[1] = target: USP34 (UniProt Q70CQ2)
Outline: (§1)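 Labelling with Biotin-Ahx-Ub-VS (0.5 µM final, 1 h) followed a 3 h triplicate treatment of HEK293T lysate (495 µg per sample, Tris/CHAPS/IGEPAL buffer with protease inhibitors) with fragment at 200 µM or vehicle. Labelled DUBs were NeutrAvidin-enriched, digested with LysC and trypsin, and run by diaPASEF LC-MS/MS. The values, average log2 fragment/vehicle ratios by unpaired t-test, come from global-median-normalised Spectronaut label-free quantities. Proteins with ≥2 unique peptides were used.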

[2] = target: T1, USP36 (UniProt Q9P275)
T1 sequence (whole entry): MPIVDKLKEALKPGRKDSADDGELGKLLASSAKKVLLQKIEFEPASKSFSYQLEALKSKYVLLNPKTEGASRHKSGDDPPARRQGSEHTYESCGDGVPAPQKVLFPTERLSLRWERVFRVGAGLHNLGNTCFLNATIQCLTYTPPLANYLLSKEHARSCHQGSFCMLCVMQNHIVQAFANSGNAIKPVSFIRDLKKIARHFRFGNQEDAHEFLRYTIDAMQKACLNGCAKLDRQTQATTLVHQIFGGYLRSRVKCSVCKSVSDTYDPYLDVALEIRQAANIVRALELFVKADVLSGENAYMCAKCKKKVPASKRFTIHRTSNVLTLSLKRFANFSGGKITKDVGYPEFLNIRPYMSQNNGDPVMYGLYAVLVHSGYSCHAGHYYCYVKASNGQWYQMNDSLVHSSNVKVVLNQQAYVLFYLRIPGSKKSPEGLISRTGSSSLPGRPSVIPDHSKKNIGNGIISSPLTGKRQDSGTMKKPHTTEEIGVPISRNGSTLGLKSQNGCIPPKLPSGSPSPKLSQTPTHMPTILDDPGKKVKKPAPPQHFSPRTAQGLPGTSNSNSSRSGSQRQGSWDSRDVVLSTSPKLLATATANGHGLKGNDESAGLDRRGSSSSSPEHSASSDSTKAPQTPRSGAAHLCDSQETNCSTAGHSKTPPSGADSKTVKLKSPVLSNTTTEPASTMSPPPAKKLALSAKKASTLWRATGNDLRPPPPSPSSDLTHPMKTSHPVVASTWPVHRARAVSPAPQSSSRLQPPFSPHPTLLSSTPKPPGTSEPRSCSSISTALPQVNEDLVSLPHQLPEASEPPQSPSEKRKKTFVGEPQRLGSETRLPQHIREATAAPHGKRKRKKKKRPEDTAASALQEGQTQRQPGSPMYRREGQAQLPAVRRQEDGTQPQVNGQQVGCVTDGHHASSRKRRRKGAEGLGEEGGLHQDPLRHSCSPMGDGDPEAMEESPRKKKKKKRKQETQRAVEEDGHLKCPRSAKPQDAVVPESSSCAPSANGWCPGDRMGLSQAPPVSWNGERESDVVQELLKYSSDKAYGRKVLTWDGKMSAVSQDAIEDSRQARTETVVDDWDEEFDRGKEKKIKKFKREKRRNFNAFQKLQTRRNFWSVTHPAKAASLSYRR
Outline: as §1

[3] = target: T2, USP38 (UniProt Q8NB14)
T2 sequence (whole entry): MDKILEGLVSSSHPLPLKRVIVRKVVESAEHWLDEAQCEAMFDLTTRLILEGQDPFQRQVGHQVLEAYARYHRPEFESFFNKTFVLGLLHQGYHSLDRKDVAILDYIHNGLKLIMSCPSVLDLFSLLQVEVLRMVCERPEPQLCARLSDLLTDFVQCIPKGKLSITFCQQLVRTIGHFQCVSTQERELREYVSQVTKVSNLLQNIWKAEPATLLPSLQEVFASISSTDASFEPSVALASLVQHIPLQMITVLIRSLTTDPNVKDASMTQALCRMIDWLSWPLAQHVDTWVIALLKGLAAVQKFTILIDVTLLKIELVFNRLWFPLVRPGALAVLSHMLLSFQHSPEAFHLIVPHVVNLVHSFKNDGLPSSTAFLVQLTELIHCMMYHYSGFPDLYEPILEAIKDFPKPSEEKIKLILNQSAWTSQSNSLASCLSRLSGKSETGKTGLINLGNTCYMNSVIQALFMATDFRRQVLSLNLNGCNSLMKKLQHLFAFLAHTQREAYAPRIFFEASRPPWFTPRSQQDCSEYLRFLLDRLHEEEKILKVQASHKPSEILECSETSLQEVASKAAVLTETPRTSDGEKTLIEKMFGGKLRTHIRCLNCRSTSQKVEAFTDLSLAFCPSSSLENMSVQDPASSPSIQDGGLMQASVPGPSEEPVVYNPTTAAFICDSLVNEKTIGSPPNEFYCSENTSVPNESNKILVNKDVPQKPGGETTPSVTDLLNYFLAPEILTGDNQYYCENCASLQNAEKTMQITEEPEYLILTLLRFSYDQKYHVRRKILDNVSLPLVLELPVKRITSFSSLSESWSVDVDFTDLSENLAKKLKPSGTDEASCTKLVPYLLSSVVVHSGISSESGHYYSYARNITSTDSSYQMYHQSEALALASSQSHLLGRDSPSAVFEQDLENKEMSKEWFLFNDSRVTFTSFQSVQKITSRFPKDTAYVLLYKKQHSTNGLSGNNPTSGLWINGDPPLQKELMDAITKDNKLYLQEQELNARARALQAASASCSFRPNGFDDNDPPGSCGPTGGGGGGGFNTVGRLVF
Outline: as §1

[4] = target: T3, USP39 (UniProt Q53GS9)
T3 sequence (whole entry): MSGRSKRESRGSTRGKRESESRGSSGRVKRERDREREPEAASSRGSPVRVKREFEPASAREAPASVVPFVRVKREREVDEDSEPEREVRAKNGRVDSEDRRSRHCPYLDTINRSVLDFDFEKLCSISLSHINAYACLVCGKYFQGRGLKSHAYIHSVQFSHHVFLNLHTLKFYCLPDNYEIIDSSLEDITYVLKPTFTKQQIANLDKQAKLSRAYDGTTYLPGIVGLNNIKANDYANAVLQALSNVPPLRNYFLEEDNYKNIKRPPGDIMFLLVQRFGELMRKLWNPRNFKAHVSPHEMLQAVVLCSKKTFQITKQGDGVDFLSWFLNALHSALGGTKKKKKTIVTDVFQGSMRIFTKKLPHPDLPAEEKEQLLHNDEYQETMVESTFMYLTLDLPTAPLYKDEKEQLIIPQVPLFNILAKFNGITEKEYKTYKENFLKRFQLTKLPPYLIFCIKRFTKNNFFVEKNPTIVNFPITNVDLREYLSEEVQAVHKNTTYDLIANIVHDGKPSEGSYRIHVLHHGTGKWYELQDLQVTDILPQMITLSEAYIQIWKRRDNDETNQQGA
Outline: as §1

[5] = target: T4, USP4 (UniProt Q13107)
T4 sequence (whole entry): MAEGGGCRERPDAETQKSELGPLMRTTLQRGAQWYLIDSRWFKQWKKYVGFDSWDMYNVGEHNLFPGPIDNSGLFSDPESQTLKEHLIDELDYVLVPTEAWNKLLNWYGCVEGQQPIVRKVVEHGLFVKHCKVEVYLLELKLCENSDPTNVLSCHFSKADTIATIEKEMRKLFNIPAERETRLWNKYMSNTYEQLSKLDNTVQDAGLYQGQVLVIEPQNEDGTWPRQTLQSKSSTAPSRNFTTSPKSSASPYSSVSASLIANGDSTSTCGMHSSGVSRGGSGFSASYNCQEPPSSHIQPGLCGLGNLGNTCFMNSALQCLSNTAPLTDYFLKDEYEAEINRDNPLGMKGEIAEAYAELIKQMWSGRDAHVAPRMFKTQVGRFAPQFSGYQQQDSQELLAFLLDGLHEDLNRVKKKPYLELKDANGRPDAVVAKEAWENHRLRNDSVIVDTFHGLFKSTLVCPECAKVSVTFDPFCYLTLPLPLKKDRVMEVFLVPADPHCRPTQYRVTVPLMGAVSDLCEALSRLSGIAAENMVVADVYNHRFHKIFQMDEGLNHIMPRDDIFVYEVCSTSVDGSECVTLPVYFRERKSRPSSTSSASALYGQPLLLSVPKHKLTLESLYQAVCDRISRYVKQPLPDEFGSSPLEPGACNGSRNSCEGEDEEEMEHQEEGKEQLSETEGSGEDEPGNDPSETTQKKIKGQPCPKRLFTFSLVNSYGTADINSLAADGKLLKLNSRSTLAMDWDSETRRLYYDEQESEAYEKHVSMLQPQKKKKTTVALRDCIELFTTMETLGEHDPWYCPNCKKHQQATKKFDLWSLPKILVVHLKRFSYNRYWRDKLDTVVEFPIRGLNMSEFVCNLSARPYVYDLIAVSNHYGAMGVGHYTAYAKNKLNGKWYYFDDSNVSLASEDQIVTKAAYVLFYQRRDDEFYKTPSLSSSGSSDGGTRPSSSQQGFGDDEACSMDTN
Outline: as §1

Measured: log2 ratio of Biotin-Ahx-Ub-VS probe labelling

USP34, sequence (Q70CQ2 whole entry, the tested form may be a part): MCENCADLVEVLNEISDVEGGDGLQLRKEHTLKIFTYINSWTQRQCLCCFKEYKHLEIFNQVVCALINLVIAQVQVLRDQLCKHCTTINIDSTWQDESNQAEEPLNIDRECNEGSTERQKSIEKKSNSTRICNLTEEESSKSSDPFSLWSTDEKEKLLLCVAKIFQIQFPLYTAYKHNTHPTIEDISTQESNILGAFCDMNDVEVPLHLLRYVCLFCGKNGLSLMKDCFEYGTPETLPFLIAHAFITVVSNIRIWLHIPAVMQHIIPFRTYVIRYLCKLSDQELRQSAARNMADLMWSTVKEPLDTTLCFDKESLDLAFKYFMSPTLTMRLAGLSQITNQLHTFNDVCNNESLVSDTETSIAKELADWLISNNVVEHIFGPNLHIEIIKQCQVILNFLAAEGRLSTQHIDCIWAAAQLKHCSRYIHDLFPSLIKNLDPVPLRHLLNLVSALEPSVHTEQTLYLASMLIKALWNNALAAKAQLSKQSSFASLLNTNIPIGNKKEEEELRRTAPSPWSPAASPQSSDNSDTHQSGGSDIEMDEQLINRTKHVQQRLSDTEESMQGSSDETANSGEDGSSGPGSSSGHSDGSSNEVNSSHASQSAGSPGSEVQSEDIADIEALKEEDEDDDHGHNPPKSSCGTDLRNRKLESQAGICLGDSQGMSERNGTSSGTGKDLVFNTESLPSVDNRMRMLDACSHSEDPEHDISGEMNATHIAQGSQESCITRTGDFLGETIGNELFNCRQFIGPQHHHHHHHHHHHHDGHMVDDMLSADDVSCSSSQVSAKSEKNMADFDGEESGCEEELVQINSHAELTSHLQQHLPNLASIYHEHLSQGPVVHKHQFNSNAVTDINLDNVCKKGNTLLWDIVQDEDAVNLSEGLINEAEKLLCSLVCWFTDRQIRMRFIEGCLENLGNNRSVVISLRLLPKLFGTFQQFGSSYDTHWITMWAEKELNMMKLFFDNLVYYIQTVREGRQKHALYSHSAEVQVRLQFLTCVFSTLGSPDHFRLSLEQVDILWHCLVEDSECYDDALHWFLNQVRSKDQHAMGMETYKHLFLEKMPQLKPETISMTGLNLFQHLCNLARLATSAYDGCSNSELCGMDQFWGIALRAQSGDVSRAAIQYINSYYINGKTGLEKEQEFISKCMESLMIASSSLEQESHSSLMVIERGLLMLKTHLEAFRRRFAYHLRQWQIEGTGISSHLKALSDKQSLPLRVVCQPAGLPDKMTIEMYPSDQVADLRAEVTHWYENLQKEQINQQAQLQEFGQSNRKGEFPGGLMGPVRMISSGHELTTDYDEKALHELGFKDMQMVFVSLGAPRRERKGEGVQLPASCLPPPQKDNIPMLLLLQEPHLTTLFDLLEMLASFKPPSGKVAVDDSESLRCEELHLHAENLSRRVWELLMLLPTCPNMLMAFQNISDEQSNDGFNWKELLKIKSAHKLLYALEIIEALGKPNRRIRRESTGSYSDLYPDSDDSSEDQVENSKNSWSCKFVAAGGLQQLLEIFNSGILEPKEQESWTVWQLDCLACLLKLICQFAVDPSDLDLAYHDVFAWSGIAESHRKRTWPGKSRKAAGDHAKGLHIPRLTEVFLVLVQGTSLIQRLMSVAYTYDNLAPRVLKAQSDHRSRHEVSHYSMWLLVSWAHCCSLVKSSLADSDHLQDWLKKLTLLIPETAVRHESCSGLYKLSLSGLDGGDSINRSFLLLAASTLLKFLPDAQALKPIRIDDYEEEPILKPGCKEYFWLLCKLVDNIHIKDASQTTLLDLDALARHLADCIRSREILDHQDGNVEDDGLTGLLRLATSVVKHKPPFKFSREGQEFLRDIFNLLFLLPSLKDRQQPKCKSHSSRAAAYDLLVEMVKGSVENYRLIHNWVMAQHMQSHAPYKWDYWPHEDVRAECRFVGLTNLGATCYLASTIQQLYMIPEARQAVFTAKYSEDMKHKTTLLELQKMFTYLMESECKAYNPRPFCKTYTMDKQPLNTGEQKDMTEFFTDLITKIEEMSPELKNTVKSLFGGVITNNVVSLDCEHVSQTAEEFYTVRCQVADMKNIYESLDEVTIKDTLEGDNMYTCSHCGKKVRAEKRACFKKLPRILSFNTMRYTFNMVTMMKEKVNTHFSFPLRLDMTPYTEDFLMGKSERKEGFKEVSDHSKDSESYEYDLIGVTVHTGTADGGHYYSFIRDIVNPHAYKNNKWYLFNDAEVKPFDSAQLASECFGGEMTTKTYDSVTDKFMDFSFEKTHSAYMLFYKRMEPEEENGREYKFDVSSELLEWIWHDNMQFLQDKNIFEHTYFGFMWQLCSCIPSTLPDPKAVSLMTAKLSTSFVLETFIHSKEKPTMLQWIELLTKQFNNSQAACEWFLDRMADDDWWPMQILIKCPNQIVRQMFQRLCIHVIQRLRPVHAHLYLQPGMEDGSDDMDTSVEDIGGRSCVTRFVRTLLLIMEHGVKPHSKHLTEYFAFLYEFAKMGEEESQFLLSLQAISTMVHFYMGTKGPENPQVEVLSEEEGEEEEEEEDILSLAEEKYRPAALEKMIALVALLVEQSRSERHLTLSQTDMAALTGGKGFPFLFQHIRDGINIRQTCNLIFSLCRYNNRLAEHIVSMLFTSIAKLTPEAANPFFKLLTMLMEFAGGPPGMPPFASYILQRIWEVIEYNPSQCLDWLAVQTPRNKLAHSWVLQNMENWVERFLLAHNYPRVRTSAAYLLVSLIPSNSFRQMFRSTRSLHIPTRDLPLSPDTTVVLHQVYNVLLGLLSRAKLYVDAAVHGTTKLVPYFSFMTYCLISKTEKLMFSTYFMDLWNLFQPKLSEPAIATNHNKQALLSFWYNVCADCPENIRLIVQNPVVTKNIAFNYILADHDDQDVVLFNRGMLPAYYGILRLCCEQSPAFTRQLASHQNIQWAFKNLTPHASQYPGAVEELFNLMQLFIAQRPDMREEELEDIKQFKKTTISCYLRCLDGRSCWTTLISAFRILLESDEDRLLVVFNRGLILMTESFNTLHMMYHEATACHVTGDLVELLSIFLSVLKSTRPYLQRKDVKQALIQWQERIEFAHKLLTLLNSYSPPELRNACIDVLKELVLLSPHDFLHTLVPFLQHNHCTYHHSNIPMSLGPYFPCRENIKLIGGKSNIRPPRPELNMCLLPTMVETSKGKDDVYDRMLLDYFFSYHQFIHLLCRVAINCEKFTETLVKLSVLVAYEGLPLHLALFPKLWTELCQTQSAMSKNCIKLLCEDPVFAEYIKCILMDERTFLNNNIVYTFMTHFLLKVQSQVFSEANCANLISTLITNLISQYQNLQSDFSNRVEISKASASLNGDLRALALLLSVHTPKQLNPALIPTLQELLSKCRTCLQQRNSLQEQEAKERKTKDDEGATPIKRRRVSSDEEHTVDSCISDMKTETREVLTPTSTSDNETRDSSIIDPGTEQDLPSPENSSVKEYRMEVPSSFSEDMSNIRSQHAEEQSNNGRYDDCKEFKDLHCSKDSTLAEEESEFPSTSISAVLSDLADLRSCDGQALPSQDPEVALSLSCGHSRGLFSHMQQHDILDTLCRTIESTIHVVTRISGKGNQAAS

Cl.O=C(CN1CCN(C(=O)CCl)CC1)Nc1ccc(F)cc1
inactive: [1] 0.1 | [2] -0.231 | [3] -0.043 | [4] 0.0696 | [5] 0.142
